This is one part of a sample in which hits are shown more often than they occur.
MITF inh: inhibitors of MITF, primary screen, MITF inhibitor project, cell-based, luminescence. inhibition, % (concentration not given with the values). actives 0.28% (n = 37,000). TRPM1 promoter luciferase, 24 h. AID 2240, 2010; in the data active = inhibition above about 85%; inconclusive = no clear call, values can overlap the other calls; inactive = below about 68%;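 note: human melanocyte line stably carrying TRPM1 promoter luciferase reporter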
mut p53 react: mutant p53 pathway re-activators, primary screen, cell-based, SW480, luciferase, single point, HTS | SW480 PUMA-promoter luciferase, p53 mutant reactivation | activation, % at 9.98 µM | actives 1.5% (n = 28,000); in the data active = activation above about 52%; inconclusive = no clear call, values can overlap the other calls
STK33 kin inh: STK33 kinase inhibitors, primary screen, biochemical, luminescence, ADP-Glo, MBP substrate | AID 2322, 2010 | inhibition, % at 12.5 µM | actives 0.44% (n = 27,000); in the data active = inhibition above about 20%; inconclusive = no clear call, values can overlap the other calls
Target sequence (Q9BYT3 whole entry, looked up): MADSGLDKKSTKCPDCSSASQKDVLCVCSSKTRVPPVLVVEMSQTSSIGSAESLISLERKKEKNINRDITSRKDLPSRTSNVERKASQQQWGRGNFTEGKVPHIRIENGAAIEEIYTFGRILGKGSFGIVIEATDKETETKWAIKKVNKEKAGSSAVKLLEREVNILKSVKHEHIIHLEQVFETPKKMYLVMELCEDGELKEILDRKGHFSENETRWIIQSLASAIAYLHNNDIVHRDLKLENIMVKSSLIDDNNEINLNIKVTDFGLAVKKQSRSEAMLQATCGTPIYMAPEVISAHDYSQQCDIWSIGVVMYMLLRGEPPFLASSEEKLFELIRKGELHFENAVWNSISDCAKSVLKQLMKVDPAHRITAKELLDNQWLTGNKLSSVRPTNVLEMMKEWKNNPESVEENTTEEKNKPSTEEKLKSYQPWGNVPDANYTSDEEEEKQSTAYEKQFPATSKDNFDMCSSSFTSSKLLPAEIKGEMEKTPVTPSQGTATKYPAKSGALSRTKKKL
NOMO-1 viab: NOMO-1 AML cell viability reduction, primary screen, STK33 inhibitor project, CellTiter-Glo luminescence | NOMO-1 AML viability, 72 h | inhibition, % (no concentration beside the values) | actives 7.5% (n = 37,000) | AID 2330, 2010; in the data active = inhibition above about 80%; inconclusive = no clear call, values can overlap the other calls
Numbers stand for hits; i = inactive; ? = inconclusive; nt = no result given.

SMILES	MITF inh	mut p53 react	STK33 kin inh	NOMO-1 viab
CCOC(=O)CSc1ncc(-c2ccccc2)nn1	i	i	i	i
CC(C)c1ccc(NCC(O)CSc2ccccc2)cc1 (configuration not stated)	i	nt	nt	110
COc1ccc(Cl)cc1Nc1nc(N)nc(-c2cc3ccccc3o2)n1	i	i	i	95
Cc1ccnc(NC(c2cccc(F)c2)c2ccc3ccc(C)nc3c2O)c1 (configuration not stated)	i	i	i	116
COc1ccc(CN(C)C[C@H]2Oc3c(NC(=O)C4CCCCC4)cccc3C(=O)N([C@H](C)CO)C[C@H]2C)cc1	i	nt	nt	i
C[C@H](CO)N1C[C@H](C)[C@H](CN(C)C(=O)Nc2ccc(C(F)(F)F)cc2)Oc2ccc(NC(=O)Nc3ccc(C(F)(F)F)cc3)cc2C1=O	i	nt	nt	i
C[C@@H]1CN([C@H](C)CO)C(=O)Cc2cc(NC(=O)Nc3ccc(C(F)(F)F)cc3)ccc2O[C@@H]1CN(C)S(=O)(=O)c1cccs1	i	nt	i	i
CC(C)c1ccc(N2C=Nc3ccc(C(C)C)cc3C2)cc1	i	nt	nt	115
CC(C)c1ccc(NCC(O)COc2ccc(Cl)c(Cl)c2)cc1 (configuration not stated)	i	nt	nt	117
Cc1ccc(S(=O)(=O)N(C)C[C@@H]2Oc3c(NC(=O)Nc4ccc(F)cc4)cccc3C(=O)N([C@@H](C)CO)C[C@@H]2C)cc1	i	nt	nt	i
Cc1cc(C2(c3cc(C)c(N)c(C)c3)CCCCC2)cc(C)c1N	i	nt	nt	122
O=S(=O)(CCSc1ccccn1)c1nc2ccccc2s1	i	i	i	108
C[C@H](CO)N1C[C@H](C)[C@@H](CN(C)C(=O)Nc2ccc(C(F)(F)F)cc2)Oc2ccc(NC(=O)Nc3ccc(C(F)(F)F)cc3)cc2C1=O	i	nt	i	104
COc1ccc(NC(=O)Nc2cccc3c2O[C@H](CN(C)S(=O)(=O)c2ccc(OC)cc2)[C@@H](C)CN([C@H](C)CO)C3=O)cc1	i	i	nt	i
COC(=O)CCN(C(=O)c1ccc(OC(C)=O)cc1)c1ccccn1	i	i	i	104
CC1(C)CC(=O)C2=C(C1)Nc1ccccc1N(C(=O)C(F)(F)F)C2c1ccc(Cl)cc1Cl (configuration not stated)	i	nt	nt	87
C[C@H]1CN([C@@H](C)CO)C(=O)c2cccc(NC(=O)C3CCCCC3)c2O[C@@H]1CN(C)CC1CCCCC1	i	nt	nt	?
C[C@H]1CN([C@@H](C)CO)C(=O)Cc2cc(NC(=O)Nc3ccc4c(c3)OCO4)ccc2O[C@H]1CN(C)Cc1ccc(Cl)c(Cl)c1	i	nt	i	113
Cc1ccc(S(=O)(=O)Nc2ccc3c(c2)C(=O)N([C@@H](C)CO)C[C@@H](C)[C@@H](CN(C)Cc2ccc(-c4ccccc4)cc2)O3)cc1	i	nt	nt	101
CCc1ccc(C(Nc2cc(C)ccn2)c2ccc3ccc(C)nc3c2O)cc1 (configuration not stated)	i	i	i	89
Cc1ccc(S(=O)(=O)Nc2ccc3c(c2)CC(=O)N([C@H](C)CO)C[C@@H](C)[C@@H](CN(C)Cc2ccc(C(F)(F)F)cc2)O3)cc1	i	nt	i	114
O=S(=O)(CCSc1nc2ccccc2o1)c1nc2ccccc2s1	i	i	i	127
C[C@H]1CN([C@@H](C)CO)C(=O)Cc2cc(NC(=O)Nc3ccc(C(F)(F)F)cc3)ccc2O[C@H]1CN(C)S(C)(=O)=O	i	nt	i	90
Cc1ccc(S(=O)(=O)Nc2ccc3c(c2)CC(=O)N([C@@H](C)CO)C[C@H](C)[C@@H](CN(C)Cc2ccc(C(F)(F)F)cc2)O3)cc1	i	nt	i	98
O=C(O)c1cccc(NS(=O)(=O)c2cccc(C(=O)Nc3ccc(F)cc3)c2)c1	i	i	i	i
SMILES	MITF inh	mut p53 react	STK33 kin inh	NOMO-1 viab
O=C1C=CC(=O)c2c(O)c(Cl)c(Cl)c(O)c21	i	i	22	98
Cc1cc(N(CC(N)=O)S(C)(=O)=O)ccc1Br	i	i	i	i
COc1ccc(NC(=O)Nc2ccc3c(c2)CC(=O)N([C@@H](C)CO)C[C@H](C)[C@@H](CN(C)Cc2ccc(Cl)c(Cl)c2)O3)cc1	i	nt	i	i
C[C@H](CO)N1C[C@H](C)[C@@H](CN(C)Cc2ccc(C(=O)Nc3ccccc3N)cc2)Oc2c(NC(=O)C3CCOCC3)cccc2C1=O	i	nt	nt	i
CCOC(=O)c1cnc2ccc(OCC)cc2c1NC(C)CC (configuration not stated)	i	nt	i	117
COc1ccc(C(Nc2cc(C)ccn2)c2ccc3ccc(C)nc3c2O)cc1 (configuration not stated)	i	i	i	99
CCCOc1ccc(Oc2nc(NC(C)(C)C)nc(N3CCOCC3)n2)nn1	i	i	i	i
CN(C)CCNC(=O)c1cc(-c2cccnc2)nc2c(Cl)cccc12	i	i	i	i
Cc1ccc(CCC(=O)Nc2ccccc2)o1	nt	i	i	nt
CCc1ccc(C(Nc2ccccn2)c2ccc3ccc(C)nc3c2O)cc1 (configuration not stated)	i	i	i	110
C[C@H](CO)N1C[C@H](C)[C@@H](CN(C)Cc2ccc(-c3ccccc3)cc2)Oc2c(NC(=O)C3CCCCC3)cccc2C1=O	i	nt	nt	i
O=C(CSc1nnc(-c2ccccc2O)n1-c1ccccc1)Nc1ccc(N2CCOCC2)cc1	i	i	i	i
C[C@@H]1CN([C@@H](C)CO)C(=O)c2cccc(NC(=O)C3CCCCC3)c2O[C@H]1CN(C)CC1CCCCC1	i	nt	nt	95
C[C@H]1CN([C@@H](C)CO)C(=O)c2cccc(NC(=O)C3CCCCC3)c2O[C@H]1CN(C)Cc1ccc(-c2ccccc2)cc1	i	nt	nt	87
CCOC(=O)C(C)Sc1nc2ccc(I)cc2c(=O)n1-c1ccccc1OC (configuration not stated)	i	i	i	i
Cc1cc(Oc2coc3cc(OCC(=O)Nc4ccccc4F)ccc3c2=O)cc(C)c1Cl	i	i	i	i
C[C@@H]1CN([C@@H](C)CO)C(=O)c2cccc(NC(=O)CCCCCC(=O)Nc3ccccc3N)c2O[C@@H]1CN(C)S(=O)(=O)c1ccc(F)cc1	i	nt	nt	92
C[C@H](CO)N1C[C@H](C)[C@@H](CN(C)Cc2ccc(-c3ccccc3)cc2)Oc2c(NC(=O)C3CC3)cccc2C1=O	i	nt	nt	89
CCC(Sc1nnc(-c2ccc([N+](=O)[O-])cc2)n1C)C(=O)Nc1ccc(Cl)cc1 (configuration not stated)	i	i	i	i
C[C@H]1CN([C@@H](C)CO)C(=O)Cc2cc(NC(=O)Nc3ccc(F)cc3)ccc2O[C@H]1CN(C)Cc1ccc(Cl)c(Cl)c1	i	nt	nt	127
Cc1c(NC(=O)COc2ccc(Cl)cc2Cl)cccc1-c1nc2cc(Cl)ccc2o1	i	i	i	i
Oc1ccc([C@@H]2Oc3cc(O)cc(O)c3C[C@@H]2O)cc1	i	i	i	i
C[C@@H]1CN([C@@H](C)CO)C(=O)Cc2cc(NC(=O)Nc3ccccc3)ccc2O[C@@H]1CN(C)Cc1ccc(Cl)c(Cl)c1	i	nt	i	103
COC(=O)c1cccc(C(=O)Nc2ccc(F)cc2)n1	i	nt	nt	?
Cc1ccnc(NC(c2ccsc2)c2ccc3ccc(C)nc3c2O)c1 (configuration not stated)	i	i	i	89
C[C@@H]1CN([C@H](C)CO)C(=O)Cc2cc(NS(=O)(=O)c3ccc(Cl)cc3)ccc2O[C@H]1CN(C)CC1CCCCC1	i	i	i	127
C[C@@H]1CN([C@@H](C)CO)C(=O)c2cc(NS(=O)(=O)c3ccc(Cl)cc3)ccc2O[C@H]1CN(C)Cc1ccc(C(=O)Nc2ccccc2N)cc1	i	nt	nt	?
Cc1ccc(NC(=O)CSc2nc3c(c(C(F)(F)F)n2)CCCC3)cc1C	i	i	i	i

Compound activity (PubChem)
